Results on 71 compounds are retold here after PubChem BioAssay AID652154 (Broad Institute, 2013).

The term inhibition denotes the drop in the measured response relative to a control, in per cent.

About 4,200 (1.2%) of roughly 360,000 compounds were called active.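 The calls were made as follows: active = mean replicate inhibition at least 60% with every replicate also reaching 60%; inconclusive = only one of the two criteria is met; inactive = mean below 60% and not all replicates reaching 60%.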 The list comes from a sample in which actives are over-represented; it also holds similar structures and randomly drawn compounds.

A short description of this assay: inhibitors of PAX8-driven TPO luciferase reporter, primary screen, RMG-I cells, single concentration (AID 652154).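 Also: luciferase light reporting Pax8 driven TPO promoter activity; plate controls were median of neutral control wells for no effect and mitoxantrone controls for full effect.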 Conditions: SteadyGlo, 24 h, at 12.6 µM, hits give high values. A general note: In a reporter assay the amount or activity of a reporter protein is the signal.
`CCCNC(=O)Nc1ccc2c(c1)OC[C@@H](C)N(CCC)C[C@H](C)[C@@H](OC)CN(C)C2=O`: the inhibition was -2.35% (inactive).

For the compound `O=C(Nc1cccc(NC(=O)c2ccccc2[N+](=O)[O-])c1)c1ccccc1Cl`, the inhibition was -26.3% (inactive).

With `O=C(Cn1cnc2ccccc2c1=O)NNC(=O)c1ccccc1F`, the inhibition was 0.953% (inactive).

`COc1ccc(Cl)cc1C(=O)NNC(=O)c1nc2nc(C)cc(C)n2n1`: the inhibition was -17.5% (inactive).

Regarding `CC(=O)N[C@@H]1CC[C@@H](CCNC(=O)C2CC2)O[C@H]1CO`, the inhibition was 11.9% (inactive).

Turning to `C[C@@H]1CN([C@H](C)CO)C(=O)c2c(c3ccccc3n2C)-c2ccccc2CO[C@H]1CN(C)S(=O)(=O)c1ccccc1F`, the inhibition was 40.5% (inactive).

Consider `CC(=O)N1CCOc2ccc(S(=O)(=O)N3CCN(c4cccc(C(F)(F)F)c4)CC3)cc21`, for which the inhibition is 92.2% (active).

With `CCCNC(=O)Nc1ccc2c(c1)C(=O)N(C)[C@@H]1CC[C@@H](CC(=O)NC)O[C@H]1CO2`, the inhibition is -19.9% (inactive).

On to `CN(C)C(=O)[C@H]1[C@H](CO)[C@H]2Cn3c(ccc(-c4ccc(F)cc4)c3=O)[C@H]2N1C(=O)c1ccccn1`, for which the inhibition is -7.59% (inactive).

Turning to `C[C@@H]1CCCCO[C@@H](CN(C)Cc2ccccc2)[C@H](C)CN([C@H](C)CO)C(=O)c2cc(NS(=O)(=O)c3cccs3)ccc2O1`, the inhibition was 6.46% (inactive).

For `O=C(Nc1ccccc1)N[C@@H]1CC[C@H](CCNS(=O)(=O)c2ccccc2F)O[C@@H]1CO`, the inhibition is -8.59% (inactive).

Turning to `Cc1ccc(C)c(Cn2nnc3c(=O)[nH]c(C(=O)Nc4ccc(F)cc4)nc32)c1`, the inhibition was -3.4% (inactive).

Consider `COC(=O)C[C@@H]1CC[C@H]2[C@H](COc3ccc(NC(=O)c4ccccc4F)cc3C(=O)N2C)O1`, for which the inhibition is 9.97% (inactive).

As to `COc1ccc(S(=O)(=O)Nc2cccc3c2O[C@@H](CN(C)Cc2ccc(-c4ccccc4)cc2)[C@H](C)CN([C@H](C)CO)C3=O)cc1`, the inhibition is -16.5% (inactive).

For the compound `Cc1cccc(-c2ccc([C@@H]3[C@H]4CN(C(=O)c5ccccc5)CC(=O)N4[C@H]3CO)cc2)c1`, the inhibition was 23.1% (inactive).

For the compound `O=C(C[C@H]1CC[C@@H]2[C@H](COC[C@@H](O)CN2C(=O)Nc2ccc(C(F)(F)F)cc2)O1)NCCc1ccncc1`, the inhibition is -6.11% (inactive).

`COc1cccc(C#Cc2ccc([C@@H]3[C@H](C#N)N[C@H]3CO)cc2)c1`: the inhibition is -230% (inactive).

With `Cn1cnc(S(=O)(=O)N2C[C@@H](O)COC[C@@H]3O[C@H](CC(=O)NCc4ccc(F)cc4)CC[C@H]32)c1`, the inhibition was -3.38% (inactive).

In the case of `Clc1ccc2nc(-c3ccccc3)nc(C(Cl)Cl)c2c1`, the inhibition was 32.4% (inactive).

`C[C@H](CO)N1C[C@H](C)[C@@H](CN(C)Cc2ccc(Oc3ccccc3)cc2)Oc2ccc(NS(=O)(=O)c3ccc(F)cc3)cc2CC1=O`: the inhibition is 78.6% (active).

Take `COc1ccnc(Oc2ccccc2)n1`: the inhibition was -3.33% (inactive).

Take `CSc1nc(-c2ccccc2)nc(C(Cl)Cl)n1`: the inhibition is 99.3% (active).

Regarding `C[C@@H]1CCCCO[C@H](CN(C)Cc2ccc(C(F)(F)F)cc2)[C@H](C)CN([C@H](C)CO)C(=O)c2cc(NC(=O)Nc3ccc(F)cc3)ccc2O1`, the inhibition is 92.5% (active).

As for `CCOC(=O)Nc1ccc2c(c1)N(C(=O)CN1CCN3CCCC3C1)c1ccccc1CC2` (stereo unspecified), the inhibition was -14.6% (inactive).

Consider `Cc1sc2ccccc2c1CNC[C@H]1O[C@@H](n2ccc(=O)[nH]c2=O)[C@H](O)[C@@H]1O`, for which the inhibition was 3.61% (inactive).

For the compound `C[C@H]1CCCCO[C@@H](CN(C)Cc2ccc(C(F)(F)F)cc2)[C@@H](C)CN([C@@H](C)CO)C(=O)c2cc(NC(=O)Nc3ccccc3)ccc2O1`, the inhibition was 67.9% (active).

On to `Cc1cc(-c2n[nH]c(=S)n2/N=C/C(Br)=C/c2ccccc2)n[nH]1`, for which the inhibition is 94% (active).

As for `C[C@@H]1CCCCO[C@H](CN(C)Cc2ccccc2)[C@H](C)CN([C@@H](C)CO)C(=O)c2cc(NC(=O)Nc3cccc4ccccc34)ccc2O1`, the inhibition is 21% (inactive).

With `CSc1nnc(NC(=O)c2nc(S(=O)(=O)Cc3ccc(C)cc3)ncc2Cl)s1`, the inhibition was 54.7% (inactive).

On to `COc1cccc(/C=N/Nc2cc(C)nc(-c3ccccc3O)n2)c1O`, for which the inhibition is 90.5% (active).

Regarding `O=C1NC(c2cc3c(cc2Cl)OCO3)Oc2ccccc21` (stereo unspecified), the inhibition is -6.52% (inactive).

For the compound `Cc1cccc(N(Cc2ccccc2)C(=O)c2ccccc2F)c1`, the inhibition was 3.65% (inactive).

`COc1ccc(CN(C)C[C@@H]2OCCCC[C@@H](C)Oc3ccc(NS(=O)(=O)c4ccc(F)cc4)cc3C(=O)N([C@@H](C)CO)C[C@H]2C)cc1`: the inhibition was -7.37% (inactive).

As for `C[C@@H]1CCCCO[C@H](CN(C)S(C)(=O)=O)[C@@H](C)CN([C@H](C)CO)C(=O)c2cc(NS(=O)(=O)c3ccc(Cl)cc3)ccc2O1`, the inhibition was 7.33% (inactive).

On to `C[C@@H]1CCCCO[C@H](CN(C)CC2CCCCC2)[C@H](C)CN([C@H](C)CO)C(=O)c2cc(NC(=O)Nc3ccc(F)cc3)ccc2O1`, for which the inhibition is 69.8% (active).

Consider `COc1ccc(C(C#N)=C2C=CC(=NO)c3ccccc32)cc1`, for which the inhibition is 70.5% (active).

Regarding `C=CCC[C@@H](Cc1ccc(F)cc1)C(=O)OC[C@@H](C)NC(=O)[C@H](CC=C)CC(=O)N(CCO)Cc1ccccc1`, the inhibition was 31.4% (inactive).

As to `C[C@@H]1CCCCO[C@H](CN(C)C(=O)NC2CCCCC2)[C@H](C)CN([C@H](C)CO)C(=O)c2cc(NS(=O)(=O)c3ccc(Cl)cc3)ccc2O1`, the inhibition was 53.7% (inactive).

As to `C[C@@H]1CN([C@H](C)CO)C(=O)Cc2cc(NC(=O)CCN3CCOCC3)ccc2O[C@@H]1CN(C)S(C)(=O)=O`, the inhibition was -16.5% (inactive).

Take `COc1ccc2c3c(n(C)c2c1)[C@@H](CO)N(Cc1ccncc1)CC31CN(C(=O)C2CCCCC2)C1`: the inhibition is -15.5% (inactive).

As for `COc1cccc(CN(C)C[C@H]2OCc3ccccc3-c3c(n(C)c4ccccc34)C(=O)N([C@@H](C)CO)C[C@@H]2C)c1`, the inhibition is 11% (inactive).

On to `Cc1onc(-c2ccccc2)c1C(=O)N=C(N)c1ccc(Cl)cc1`, for which the inhibition was 8.52% (inactive).

Regarding `CO[C@H]1CN(C)C(=O)c2ccc(NC(=O)Nc3c(C)noc3C)cc2OC[C@@H](C)NC[C@H]1C`, the inhibition was -5.2% (inactive).

As for `C[C@H]1CCCCO[C@@H](CN(C)S(=O)(=O)c2cccs2)[C@@H](C)CN([C@@H](C)CO)C(=O)c2cc(NS(=O)(=O)c3ccc(Cl)cc3)ccc2O1`, the inhibition was 78.6% (active).

In the case of `Cc1noc(C)c1NC(=O)Nc1ccc2c(c1)C(=O)N([C@@H](C)CO)C[C@@H](C)[C@@H](CN(C)CC1CCCCC1)O2`, the inhibition was -11.2% (inactive).

For the compound `C[C@@H]1CN([C@H](C)CO)C(=O)c2cccc(NC(=O)Nc3ccccc3)c2O[C@@H]1CN(C)C(=O)NC1CCCCC1`, the inhibition was 9.31% (inactive).

Turning to `Cc1ccc(S(=O)(=O)N(C)C[C@@H]2Oc3cc(C4=CCCC4)ccc3S(=O)(=O)N([C@@H](C)CO)C[C@@H]2C)cc1`, the inhibition was 36.4% (inactive).

For the compound `COc1cc(/C=N/NC(=O)c2ccc(N3CCCC3=O)cc2)ccc1O`, the inhibition was 86.3% (active).

Consider `C[C@H]1CCCCO[C@@H](CN(C)C(=O)NC2CCCCC2)[C@@H](C)CN([C@@H](C)CO)C(=O)c2cc(NS(=O)(=O)c3ccc(Cl)cc3)ccc2O1`, for which the inhibition is 32.2% (inactive).

`C[C@@H]1CN([C@@H](C)CO)S(=O)(=O)c2ccc(-c3cccc(C(=O)N(C)C)c3)cc2O[C@@H]1CN(C)C`: the inhibition is -0.377% (inactive).

Consider `O=C(c1cccc(F)c1)N1CCCCN2[C@H](CO)[C@@H](c3ccc(-c4cncnc4)cc3)[C@H]2C1`, for which the inhibition is -27.3% (inactive).

Regarding `C[C@H]1CN([C@@H](C)CO)C(=O)Cc2cc(NS(=O)(=O)c3cccs3)ccc2O[C@@H]1CN(C)Cc1ccc(Oc2ccccc2)cc1`, the inhibition was -11% (inactive).

Consider `CN(C)C(=O)c1ccc(-c2ccc(C3[C@@H]4CN(C(=O)Nc5ccccc5)C[C@H]3N4)cc2)cc1` (stereo partly specified), for which the inhibition was 5.13% (inactive).

As for `C[C@H](CO)N1C[C@H](C)[C@@H](CN(C)S(=O)(=O)c2ccc([N+](=O)[O-])cc2)OCc2ccccc2-c2c(n(C)c3ccccc23)C1=O`, the inhibition is 16.1% (inactive).

Take `CC1CCCCC1NC(=O)COc1ccc(C#N)cc1` (stereo unspecified): the inhibition is -9.56% (inactive).

With `Cc1cccc2sc(N(CCCN(C)C)C(=O)CCS(=O)(=O)c3ccccc3)nc12`, the inhibition is 95.4% (active).

Regarding `O=C(c1ccccc1)N1C[C@@H]2[C@H](c3ccccc31)[C@@H](CO)N2Cc1cc(F)ccc1F`, the inhibition was 28% (inactive).

For the compound `CCN1/C(=C\c2ccc3ccccc3[n+]2CC)Sc2cc(C)ccc21`, the inhibition was 93.7% (active).

As to `O=C(C[C@H]1C[C@@H]2c3cc(NC(=O)c4cccnc4)ccc3O[C@@H]2[C@H](CO)O1)NCc1ccccn1`, the inhibition is -7.94% (inactive).

As for `Cc1ccc(S(=O)(=O)N(C)C[C@H]2Oc3ccc(NS(=O)(=O)c4ccccc4)cc3CC(=O)N([C@@H](C)CO)C[C@H]2C)cc1`, the inhibition was -2.41% (inactive).

In the case of `COc1cc(OC)cc(C(=O)N[C@H](C(=O)NNC(=O)c2ccc(Br)cc2)C(C)C)c1`, the inhibition was 18.6% (inactive).

Take `Cc1oc2c(c1C(=O)N1CCOCC1)C(=O)c1ccccc1C2=O`: the inhibition is 83.3% (active).

Consider `CCCC#Cc1ccc([C@H]2[C@H](CO)N3CCCCN(S(=O)(=O)CC)C[C@@H]23)cc1`, for which the inhibition was -26.1% (inactive).

In the case of `CCC(=O)N(C)C[C@@H]1Oc2cc(-c3ccccc3OC)ccc2S(=O)(=O)N([C@H](C)CO)C[C@H]1C`, the inhibition was -9.48% (inactive).

`O=C(Nc1ccc2c(c1)OCO2)N[C@@H]1CC[C@H](CC(=O)N2CCN(c3ccccc3)CC2)O[C@@H]1CO`: the inhibition is -5.75% (inactive).

As for `COc1cc(/C=N/Nc2ccc(C)cc2)cc(Br)c1O`, the inhibition is -15% (inactive).

Regarding `NS(=O)(=O)c1ccc(CCNC(=O)CN2C(=O)c3ccccc3S2(=O)=O)cc1`, the inhibition was 0.854% (inactive).

Regarding `CC(C)NC(=O)N(C)C[C@@H]1OCCCC[C@@H](C)Oc2ccc(NC(=O)Cc3ccccc3)cc2C(=O)N([C@H](C)CO)C[C@H]1C`, the inhibition was 20.4% (inactive).

For `C[C@H](CO)N1C[C@H](C)[C@H](CN(C)CC2CC2)Oc2cc(-c3ccc(F)cc3)ccc2S1(=O)=O`, the inhibition was -2.31% (inactive).

With `C[C@H](CO)N1C[C@H](C)[C@H](CN(C)Cc2ccc(Cl)c(Cl)c2)OCCCC[C@H](C)Oc2ccc(NC(=O)NC3CCCCC3)cc2C1=O`, the inhibition is 92.7% (active).

For the compound `COCC(=O)N(C)C[C@@H]1Oc2cc(C3=CCCC3)ccc2S(=O)(=O)N([C@@H](C)CO)C[C@H]1C`, the inhibition is -21% (inactive).
